Assay outcomes deposited in PubChem by several laboratories.
H9c2 protect: modulators protecting cardiomyocytes from myocardial damage. H9c2 cardiomyocytes, H2O2 injury protection, ATPLite, 2 h. protection from H2O2 cell death, % at 20 µM. 360,000 compounds, 0.63% hits;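 active = compounds giving at least 50% protection of heart cells from peroxide-induced death in the single-dose screen, raw or plate-pattern-corrected value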;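 also: 0% = DMSO wells with peroxide and 100% = DMSO wells without peroxide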
aDG glyco act: alpha-DG glycosylation activation; Pro5-aDG cells, alpha-DG glycosylation AlphaScreen (IIH6); 0% Pro5, 100% B10-LARGE cell signal; activation, % at 10 µM; 360,000 compounds, 0.22% hits; AID 624168;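 active = activation of at least 8% versus controls, or a plate z-score of at least 8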;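 also: Pro5 are CHO cells carrying HIG-tagged alpha-DG that lacks glycosylation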
MPTP inh: permeability transition pore inhibition. isolated mouse mitochondria, Ca2+ swelling absorbance, 30 min. inhibition, % at 10 µM. 360,000 compounds, 1.4% hits. AID 602449;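 active = inhibition of 50% or more, scaled per plate between neutral and stimulator controls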;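 also: 0% = DMSO wells given calcium and 100% = 1 mM EGTA wells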
FAS-TE inh: blocks the thioesterase domain of human fatty acid synthase; inhibition, % at 15 µM; recombinant FAS-TE, OMFH fluorogenic substrate, fluorescence endpoint; P49327; AID 602261; 360,000 compounds, 0.67% hits;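 active = compounds whose normalised, plate-corrected inhibition of enzyme fluorescence in the single-dose primary screen is 50% or more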;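 also: 0% = DMSO with enzyme and 100% = substrate without enzyme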
Target sequence (P49327 whole entry, looked up, the tested form may be a part): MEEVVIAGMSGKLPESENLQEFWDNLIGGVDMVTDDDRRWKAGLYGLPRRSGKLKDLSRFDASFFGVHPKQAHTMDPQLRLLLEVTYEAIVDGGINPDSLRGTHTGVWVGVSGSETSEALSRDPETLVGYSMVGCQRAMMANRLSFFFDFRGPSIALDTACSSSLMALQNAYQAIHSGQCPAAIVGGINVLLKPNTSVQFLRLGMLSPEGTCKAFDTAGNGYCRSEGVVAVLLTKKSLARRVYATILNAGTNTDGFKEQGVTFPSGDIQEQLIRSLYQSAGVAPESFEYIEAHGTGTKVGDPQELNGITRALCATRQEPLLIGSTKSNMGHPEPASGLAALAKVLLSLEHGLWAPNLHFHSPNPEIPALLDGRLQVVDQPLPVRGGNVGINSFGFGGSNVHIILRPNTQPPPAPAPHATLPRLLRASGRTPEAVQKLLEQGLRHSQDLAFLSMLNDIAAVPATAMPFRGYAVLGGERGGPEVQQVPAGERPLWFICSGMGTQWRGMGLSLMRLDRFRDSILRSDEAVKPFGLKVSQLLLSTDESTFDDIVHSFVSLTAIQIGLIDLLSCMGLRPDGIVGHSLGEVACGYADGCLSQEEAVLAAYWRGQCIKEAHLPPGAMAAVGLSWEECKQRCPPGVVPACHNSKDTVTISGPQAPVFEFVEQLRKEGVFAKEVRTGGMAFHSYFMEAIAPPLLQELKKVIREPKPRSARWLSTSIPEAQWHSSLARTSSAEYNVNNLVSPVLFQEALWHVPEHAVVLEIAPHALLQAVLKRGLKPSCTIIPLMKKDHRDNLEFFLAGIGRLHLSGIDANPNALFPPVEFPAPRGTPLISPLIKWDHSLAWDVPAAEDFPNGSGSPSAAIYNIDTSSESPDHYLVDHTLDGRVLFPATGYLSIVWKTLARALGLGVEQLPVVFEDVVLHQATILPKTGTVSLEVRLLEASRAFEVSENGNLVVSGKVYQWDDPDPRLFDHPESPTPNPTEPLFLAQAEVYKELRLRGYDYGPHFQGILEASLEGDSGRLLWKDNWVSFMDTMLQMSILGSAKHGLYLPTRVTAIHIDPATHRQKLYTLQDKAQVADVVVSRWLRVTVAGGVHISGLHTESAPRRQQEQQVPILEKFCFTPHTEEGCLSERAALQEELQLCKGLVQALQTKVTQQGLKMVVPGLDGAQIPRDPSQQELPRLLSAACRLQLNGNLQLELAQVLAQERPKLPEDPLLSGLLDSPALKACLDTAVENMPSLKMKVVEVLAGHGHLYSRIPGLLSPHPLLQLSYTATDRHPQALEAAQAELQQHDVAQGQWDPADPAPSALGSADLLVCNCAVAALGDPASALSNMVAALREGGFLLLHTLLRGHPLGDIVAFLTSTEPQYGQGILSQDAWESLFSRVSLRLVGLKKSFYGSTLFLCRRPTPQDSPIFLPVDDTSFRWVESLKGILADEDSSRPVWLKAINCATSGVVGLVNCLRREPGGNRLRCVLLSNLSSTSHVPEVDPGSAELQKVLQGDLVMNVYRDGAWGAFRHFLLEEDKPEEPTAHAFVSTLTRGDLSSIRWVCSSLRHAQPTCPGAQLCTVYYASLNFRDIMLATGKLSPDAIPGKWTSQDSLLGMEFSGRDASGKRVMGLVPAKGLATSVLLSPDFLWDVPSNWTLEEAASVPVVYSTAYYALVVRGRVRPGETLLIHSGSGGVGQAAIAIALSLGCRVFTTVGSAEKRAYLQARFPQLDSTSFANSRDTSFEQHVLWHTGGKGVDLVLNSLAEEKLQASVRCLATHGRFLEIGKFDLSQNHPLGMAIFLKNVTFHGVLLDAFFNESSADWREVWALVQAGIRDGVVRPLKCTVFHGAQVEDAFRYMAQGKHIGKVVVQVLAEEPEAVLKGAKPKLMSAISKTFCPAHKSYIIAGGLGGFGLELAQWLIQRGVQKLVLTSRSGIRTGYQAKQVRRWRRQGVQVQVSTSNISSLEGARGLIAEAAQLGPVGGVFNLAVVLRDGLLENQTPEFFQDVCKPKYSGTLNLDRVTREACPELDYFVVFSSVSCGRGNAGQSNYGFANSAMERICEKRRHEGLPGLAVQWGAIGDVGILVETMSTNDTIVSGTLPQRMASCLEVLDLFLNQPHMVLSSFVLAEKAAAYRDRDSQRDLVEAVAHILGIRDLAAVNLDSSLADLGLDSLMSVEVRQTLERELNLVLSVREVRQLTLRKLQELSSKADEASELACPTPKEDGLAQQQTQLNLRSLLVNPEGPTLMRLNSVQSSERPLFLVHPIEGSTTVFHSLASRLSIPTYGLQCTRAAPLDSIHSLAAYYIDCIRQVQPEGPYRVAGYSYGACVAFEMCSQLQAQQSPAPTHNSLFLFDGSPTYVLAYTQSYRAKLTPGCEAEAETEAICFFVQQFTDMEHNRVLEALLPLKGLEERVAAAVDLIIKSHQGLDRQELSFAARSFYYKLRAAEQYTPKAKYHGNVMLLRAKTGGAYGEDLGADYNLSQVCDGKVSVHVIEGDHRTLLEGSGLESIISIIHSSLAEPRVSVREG
Yeast superoxide: caloric restriction mimetics inhibiting age-related superoxide in yeast. 330,000 compounds, 0.18% hits. S. cerevisiae aged cells, superoxide DHE fluorescence; hits give low values. superoxide response (% of plate mean), % at 10 µM;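 active = superoxide response under a set limit, about three screen SD below normal, cut at about 65% in these data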;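 also: yeast aged for seven days with compound at 30 °C before DHE staining; 100% = average MFI of all compound-treated wells on the plate with controls excluded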
Mot1-301 SUMO: SUMOylation pathway inhibition by Mot1-301 growth rescue; S. cerevisiae Mot1-301 growth rescue, ATP luminescence, 38.5C; percent above DMSO median, 100 means doubled; growth rescue, % at 18.8 µM; 320,000 compounds, 1% hits; AID 2716;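 active = every valid replicate shows activation above 250% relative to neutral control wells; inactive = the rest, any valid replicate at or below 250%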;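 also: OY570 slx delta 5 strain wells were the positive control but not used for scaling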
Rh123 counter: membrane potential counter-screen of mitochondrial pore inhibitors. isolated mitochondria, Rhodamine 123 fluorescence. 5,000 compounds, 78% hits. inhibition, % at 10 µM. shares compounds with MPTP inh. AID 624504; in the data active = inhibition above about 22%;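 also: 0% = DMSO vehicle and 100% = positive control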
MPTP abs DR: dose response confirmation of mitochondrial permeability transition pore inhibitors. shares compounds with MPTP inh. isolated mitochondria swelling, absorbance. IC50, µM. 780 compounds, 58% hits; in the data active = IC50 below about 20 µM
MPTP counter DR: active in counter-screen for permeability transition pore inhibitors. AID 651564. shares compounds with MPTP inh. IC50, µM. 780 compounds, 49% hits. isolated mitochondria counterscreen, fluorescence read-out; in the data active = IC50 below about 80 µM
Active calls of the source: *; i = inactive; nt = not tested or not shown. A selection: hits, their analogues and other compounds. The true share with any hit is near 3.8%.

SMILES	H9c2 protect	aDG glyco act	MPTP inh	FAS-TE inh	Yeast superoxide	Mot1-301 SUMO	Rh123 counter	others
COc1ccc(CNc2nc(S(=O)(=O)c3ccccc3)c(Cl)s2)cc1OC	-22.4	1.8	81.8*	16.1	87.9	3.1	64.0*
O=C(N/N=C/c1cccc(O)c1)c1csc2ccccc12	0.5	0.1	108.5*	1.5	101.7	20.9	2.1	MPTP abs DR=1.07*;MPTP counter DR=>80
Cc1cc(F)ccc1NCc1ccc([N+](=O)[O-])cc1	-10.3	1.4	0.5	25.3	101.2	125.8	nt
COc1ccc(C(=O)N2CCN(c3nnnn3-c3ccccc3)CC2)cc1OC	0.3	3.2	0.6	-7.3	102.9	-9.6	nt
CCc1nc(SCc2ccc(OCC(C)C)cc2)n[nH]1	-19.9	0.7	86.3*	-1.0	107.7	4.0	66.5*
c1ccc(-c2csc3ncnc(NCC4COc5ccccc5O4)c23)cc1 (stereo not given)	-17.2	4.1	97.0*	26.3	99.7	25.4	85.0*
COC(=O)c1c(-c2cccnc2)csc1NC(=O)c1ccc2c(c1)OCO2	-8.4	0.1	-0.1	-9.5	97.2	96.2	nt
Fc1cc(NC(=S)NCc2ccc(CNC(=S)Nc3ccc(Cl)c(F)c3)cc2)ccc1Cl	-12.3	0.4	92.4*	6.4	73.0	-8.5	73.1*
CN(c1ccccc1)S(=O)(=O)c1ccc(NC(=S)Nc2ccccc2)cc1	-4.8	-0.2	96.2*	9.0	103.5	-2.6	90.7*
O=C(Nc1ccc(F)c(F)c1)NC1CCCCC1	-16.1	-0.2	52.8*	4.0	99.6	0.9	88.7*
OCCN1CCN(c2ncnc3c2ncn3[C@H]2CN(Cc3cccs3)C[C@@H](CO)O2)CC1	-2.8	-0.1	57.1*	-7.7	nt	nt	-2.6	MPTP abs DR=>100;MPTP counter DR=>80
CCCCCCn1c(NCC)nc2c1c(=O)n(C)c(=O)n2C	-34.8	4.7	55.9*	-5.1	101.0	-8.2	86.0*
COc1ccc(NC(=O)CN2C(=O)NC3(CCCCCC3)C2=O)cc1Cl	-1.1	0.0	0.1	6.1	83.5	-19.5	nt
CCCCCCSc1nsc(NC(=O)CC(C)C)n1	-10.6	2.0	77.8*	18.9	95.1	2.7	91.6*
CC(C)(C)c1ccc(S(=O)(=O)N2CCC(N3CCCCC3)CC2)cc1	-8.2	0.6	71.2*	-2.2	91.6	76.5	1.5	MPTP abs DR=i;MPTP counter DR=27.2*
O=[N+]([O-])c1ccc(-c2c(O)c3ccccc3c3nc4ccccc4nc23)cc1	-20.9	-0.1	74.5*	3.5	109.8	-19.0	37.3*
Cn1nccc1C(=O)Nc1cccc(S(=O)(=O)N2CCOCC2)c1	2.5	-0.2	0.1	-7.7	124.8	57.0	nt
CC(OC(=O)C1=COCCO1)C(=O)NC1CCCCC1 (stereo not given)	0.9	-0.1	1.3	-7.5	nt	nt	nt
COc1ccccc1NC(=O)C(C)OC(=O)Cn1cnc2c1c(=O)n(C)c(=O)n2C (stereo not given)	0.2	-0.3	-2.8	-6.1	90.7	-6.4	nt
COC(=O)c1ccc(COc2ccccc2/C=C/C(=O)c2ccc(OCC(=O)O)cc2)cc1	-3.5	-0.1	-1.1	0.3	109.8	-6.3	nt
Cc1ccccc1C(=O)NC1CCN(CC(=O)NC2CCCCC2)CC1	-6.9	0.0	-0.4	-6.1	89.8	3.7	nt
O=C(CN(C(=O)c1csnn1)c1cccc(C(F)(F)F)c1)NCCc1ccccc1	-2.7	0.0	1.2	10.1	118.9	-0.3	nt
COc1ccc(/C=C(\C#N)C(=O)Nc2cccc3ncccc23)cc1OC	1.4	0.1	2.6	1.1	102.3	-7.7	nt
CC(=O)OCc1nc2sc3c(c2c(=O)[nH]1)CCCC3	5.5	0.2	-0.3	-9.9	109.6	-12.7	nt
